Laboratory results taken from the supplement of paper PMC10849652.
The full data set covers some 8,800 targets. This sample favours those with a hit. About 0.5% of all pairs of compound and target were hits.

How the values were obtained:
Assay in all cases: log2 fold change, soluble protein after heating vs DMSO (PISA); higher = thermal stabilisation; K562 lysate, 10 uM; active = over 0.2 and 3.5 SD of the protein, either way, in both replicates (recomputed)
[1] = compound: NCC(=O)Nc1ccc(-n2nc(C(F)(F)F)cc2-c2ccc3c(ccc4ccccc43)c2)cc1
In short: (§1)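 A 30 min treatment with 10 μM compound was applied to crude K562 extract at 1 mg/mL protein in PBS pH 7.4 with 1 mM MgCl2. Heating for 3 min spanned 48°C-58°C, after which aliquots were pooled, adjusted to 0.5% NP-40 at 4°C and spun at 21,000xg for 90 min. TMTpro 16plex LC-MS/MS of the supernatant, with channel sums equalised, gave values recorded as log-two fold change in thermal stability against solvent controls, from duplicates.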

vorinostat = compound: O=C(CCCCCCC(=O)Nc1ccccc1)NO [vorinostat]
In short: as §1

silmitasertib = compound: O=C(O)c1ccc2c(c1)nc(Nc1cccc(Cl)c1)c1ccncc12 [silmitasertib]
In short: as §1

[2] = compound: O=C1NC(=O)C(c2cnc3ccccn23)=C1c1cn2c3c(cc(F)cc13)CN(C(=O)N1CCCCC1)CC2
In short: as §1

entospletinib = compound: c1cn2cc(-c3ccc4cn[nH]c4c3)nc(Nc3ccc(N4CCOCC4)cc3)c2n1 [entospletinib]
In short: as §1

Measured: log2 fold change

PARG (UniProt Q86W56)
active: vorinostat -0.363
inactive: [1] 0.006 | silmitasertib -0.035 | [2] 0.018 | entospletinib 0.006

MYD88 isoform 6 (UniProt Q99836)
Chain of UniProt Q99836 (Q99836 whole entry, looked up): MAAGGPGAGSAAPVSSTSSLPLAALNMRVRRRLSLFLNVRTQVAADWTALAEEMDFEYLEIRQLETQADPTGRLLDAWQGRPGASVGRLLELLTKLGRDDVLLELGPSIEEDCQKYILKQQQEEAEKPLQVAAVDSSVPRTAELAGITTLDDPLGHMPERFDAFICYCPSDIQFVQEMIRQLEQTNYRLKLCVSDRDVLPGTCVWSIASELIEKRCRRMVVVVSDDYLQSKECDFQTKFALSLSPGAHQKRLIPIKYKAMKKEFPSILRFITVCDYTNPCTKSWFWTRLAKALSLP
active: vorinostat -0.366
inactive: [1] -0.005 | silmitasertib 0.023 | [2] -0.05 | entospletinib 0.033

NDUFA4 (UniProt O00483)
Chain of UniProt O00483 (O00483 whole entry, looked up): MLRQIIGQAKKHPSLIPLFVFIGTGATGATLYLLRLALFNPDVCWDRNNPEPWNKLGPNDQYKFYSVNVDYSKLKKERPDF
inactive: [1] -0.041 | vorinostat -0.017 | silmitasertib -0.004 | [2] 0.01 | entospletinib -0.029

OGT (UniProt O15294)
inactive: [1] 0.002 | silmitasertib 0.035 | [2] 0.045 | entospletinib 0.021
active: vorinostat -0.42

OTC (UniProt P00480)
Chain of UniProt P00480 (P00480 whole entry, looked up): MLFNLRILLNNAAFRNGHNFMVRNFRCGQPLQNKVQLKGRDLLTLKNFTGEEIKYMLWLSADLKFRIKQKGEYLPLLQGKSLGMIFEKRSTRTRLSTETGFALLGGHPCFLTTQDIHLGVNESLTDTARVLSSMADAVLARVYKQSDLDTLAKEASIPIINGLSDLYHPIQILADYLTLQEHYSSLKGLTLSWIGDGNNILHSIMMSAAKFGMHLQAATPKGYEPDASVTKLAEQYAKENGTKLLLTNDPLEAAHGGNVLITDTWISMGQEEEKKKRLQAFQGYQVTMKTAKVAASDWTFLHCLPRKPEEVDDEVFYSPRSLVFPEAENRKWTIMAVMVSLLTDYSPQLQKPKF
inactive: [1] 0.097 | vorinostat 0.087 | silmitasertib -0.029 | [2] -0.157 | entospletinib -0.028

NMRAL1 (UniProt Q9HBL8)
inactive: [1] -0.023 | vorinostat -0.009 | silmitasertib 0.047 | [2] -0.04 | entospletinib 0.012

MRPS31 (UniProt Q92665)
inactive: [1] 0.058 | vorinostat 0.021 | silmitasertib -0.046 | [2] -0.001 | entospletinib 0

MTA1 (UniProt Q13330)
Chain of UniProt Q13330 (Q13330 whole entry, looked up): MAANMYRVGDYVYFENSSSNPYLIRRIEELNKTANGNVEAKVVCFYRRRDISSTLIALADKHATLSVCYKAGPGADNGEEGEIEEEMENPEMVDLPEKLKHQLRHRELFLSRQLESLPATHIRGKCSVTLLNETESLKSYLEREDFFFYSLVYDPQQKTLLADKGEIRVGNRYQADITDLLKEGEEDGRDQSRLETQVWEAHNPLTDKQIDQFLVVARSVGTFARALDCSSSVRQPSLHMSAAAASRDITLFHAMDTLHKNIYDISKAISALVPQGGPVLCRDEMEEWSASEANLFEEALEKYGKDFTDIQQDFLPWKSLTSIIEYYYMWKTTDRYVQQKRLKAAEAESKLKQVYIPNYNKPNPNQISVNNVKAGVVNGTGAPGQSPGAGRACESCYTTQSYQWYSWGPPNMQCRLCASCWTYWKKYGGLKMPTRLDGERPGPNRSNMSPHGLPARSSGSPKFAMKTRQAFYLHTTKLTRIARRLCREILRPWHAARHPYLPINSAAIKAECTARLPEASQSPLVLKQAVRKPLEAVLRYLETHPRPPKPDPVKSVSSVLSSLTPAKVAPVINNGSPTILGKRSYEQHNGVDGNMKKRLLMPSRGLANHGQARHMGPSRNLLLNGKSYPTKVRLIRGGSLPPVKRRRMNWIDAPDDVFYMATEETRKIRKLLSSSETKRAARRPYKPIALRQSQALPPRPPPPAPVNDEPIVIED
inactive: [1] -0.005 | silmitasertib -0.037 | [2] 0.016 | entospletinib -0.036
active: vorinostat -0.212

MRPL51 (UniProt Q4U2R6)
inactive: [1] -0.03 | vorinostat -0.067 | silmitasertib -0.054 | [2] 0.121 | entospletinib 0.003

ORC2 (UniProt Q13416)
Chain of UniProt Q13416 (Q13416 whole entry, looked up): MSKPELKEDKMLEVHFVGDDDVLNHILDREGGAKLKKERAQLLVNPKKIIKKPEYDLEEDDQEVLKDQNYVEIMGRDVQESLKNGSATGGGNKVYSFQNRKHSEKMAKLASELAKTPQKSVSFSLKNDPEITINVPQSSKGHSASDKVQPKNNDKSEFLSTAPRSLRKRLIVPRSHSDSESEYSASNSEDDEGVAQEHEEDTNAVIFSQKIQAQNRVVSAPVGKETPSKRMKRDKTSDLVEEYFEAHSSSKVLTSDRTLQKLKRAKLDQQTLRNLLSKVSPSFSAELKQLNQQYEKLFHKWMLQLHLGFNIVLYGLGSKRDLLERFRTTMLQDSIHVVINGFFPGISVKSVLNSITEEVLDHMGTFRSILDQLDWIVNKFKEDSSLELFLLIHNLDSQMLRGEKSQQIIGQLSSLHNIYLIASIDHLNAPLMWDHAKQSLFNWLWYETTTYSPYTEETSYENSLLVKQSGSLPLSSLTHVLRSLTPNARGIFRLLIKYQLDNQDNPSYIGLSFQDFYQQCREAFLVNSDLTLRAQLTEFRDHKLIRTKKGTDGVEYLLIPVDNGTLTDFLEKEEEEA
inactive: [1] 0 | silmitasertib 0.007 | [2] 0.049 | entospletinib 0.021
active: vorinostat -0.285

NARF (UniProt Q9UHQ1)
Chain of UniProt Q9UHQ1 (Q9UHQ1 whole entry, looked up): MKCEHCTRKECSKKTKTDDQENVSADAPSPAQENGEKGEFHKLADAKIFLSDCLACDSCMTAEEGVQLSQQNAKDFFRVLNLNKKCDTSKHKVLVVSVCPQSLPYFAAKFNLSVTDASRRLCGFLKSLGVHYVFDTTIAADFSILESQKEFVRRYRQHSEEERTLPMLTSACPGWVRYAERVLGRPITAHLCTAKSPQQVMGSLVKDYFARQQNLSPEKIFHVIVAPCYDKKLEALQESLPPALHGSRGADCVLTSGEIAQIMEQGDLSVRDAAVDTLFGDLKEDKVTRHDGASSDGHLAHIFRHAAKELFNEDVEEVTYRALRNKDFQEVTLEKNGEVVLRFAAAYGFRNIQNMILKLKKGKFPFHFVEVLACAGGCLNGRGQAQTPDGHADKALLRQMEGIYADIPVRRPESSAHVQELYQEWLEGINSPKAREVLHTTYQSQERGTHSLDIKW
active: vorinostat -0.243
inactive: [1] -0.05 | silmitasertib -0.016 | [2] -0.008 | entospletinib -0.054

PAIP2 (UniProt Q9BPZ3)
Chain of UniProt Q9BPZ3 (Q9BPZ3 whole entry, looked up): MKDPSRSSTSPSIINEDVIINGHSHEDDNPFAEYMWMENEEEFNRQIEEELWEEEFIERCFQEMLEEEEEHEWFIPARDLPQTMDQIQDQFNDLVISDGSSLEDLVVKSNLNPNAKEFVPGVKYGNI
inactive: [1] 0.033 | vorinostat 0.054 | silmitasertib -0.052 | [2] -0.025 | entospletinib -0.027

OCRL (UniProt Q01968)
active: vorinostat -0.43
inactive: [1] 0.134 | silmitasertib 0.032 | [2] 0.019 | entospletinib -0.032

NACC1 (UniProt Q96RE7)
Chain of UniProt Q96RE7 (Q96RE7 whole entry, looked up): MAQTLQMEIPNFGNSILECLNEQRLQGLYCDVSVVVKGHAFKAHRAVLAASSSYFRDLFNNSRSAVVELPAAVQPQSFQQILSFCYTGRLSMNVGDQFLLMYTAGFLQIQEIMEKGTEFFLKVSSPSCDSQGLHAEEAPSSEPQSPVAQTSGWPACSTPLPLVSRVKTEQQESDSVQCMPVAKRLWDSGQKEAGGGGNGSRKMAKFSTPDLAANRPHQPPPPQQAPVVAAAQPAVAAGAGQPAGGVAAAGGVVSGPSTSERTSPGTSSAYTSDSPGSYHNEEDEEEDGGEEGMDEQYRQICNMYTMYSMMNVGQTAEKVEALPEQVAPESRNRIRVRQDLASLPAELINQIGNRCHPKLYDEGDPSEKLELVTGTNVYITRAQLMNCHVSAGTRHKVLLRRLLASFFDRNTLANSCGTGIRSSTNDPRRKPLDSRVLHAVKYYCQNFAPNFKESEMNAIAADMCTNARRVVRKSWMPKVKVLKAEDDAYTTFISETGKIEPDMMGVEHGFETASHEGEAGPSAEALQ
inactive: [1] -0.014 | silmitasertib 0.024 | [2] -0.004 | entospletinib -0.036
active: vorinostat -0.231

NTMT1 (UniProt Q9BV86)
Chain of UniProt Q9BV86 (Q9BV86 whole entry, looked up): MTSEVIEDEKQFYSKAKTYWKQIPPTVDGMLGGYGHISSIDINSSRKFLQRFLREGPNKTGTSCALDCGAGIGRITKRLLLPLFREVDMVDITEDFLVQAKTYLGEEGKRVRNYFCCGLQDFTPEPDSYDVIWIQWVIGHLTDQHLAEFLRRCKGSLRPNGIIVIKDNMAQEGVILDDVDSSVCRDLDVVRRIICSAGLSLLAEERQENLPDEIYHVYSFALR
inactive: [1] 0.008 | silmitasertib 0.026 | [2] 0.01 | entospletinib 0.049
active: vorinostat -0.366

NUSAP1 (UniProt Q9BXS6)
Chain of UniProt Q9BXS6 (Q9BXS6 whole entry, looked up): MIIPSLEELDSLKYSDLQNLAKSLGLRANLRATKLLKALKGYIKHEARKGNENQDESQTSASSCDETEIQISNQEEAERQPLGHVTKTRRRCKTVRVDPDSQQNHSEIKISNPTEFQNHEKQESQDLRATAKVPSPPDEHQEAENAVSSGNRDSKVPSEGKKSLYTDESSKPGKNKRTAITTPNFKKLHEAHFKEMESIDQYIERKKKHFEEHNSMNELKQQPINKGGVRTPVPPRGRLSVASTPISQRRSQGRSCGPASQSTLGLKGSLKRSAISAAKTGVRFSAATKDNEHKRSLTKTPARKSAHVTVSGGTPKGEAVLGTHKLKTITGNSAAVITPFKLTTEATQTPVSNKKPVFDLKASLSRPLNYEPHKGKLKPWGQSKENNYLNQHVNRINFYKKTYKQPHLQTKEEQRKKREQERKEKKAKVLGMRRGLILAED
inactive: [1] 0.01 | vorinostat 0.101 | silmitasertib -0.036 | [2] -0.003 | entospletinib -0.001

PARD3 (UniProt Q8TEW0)
inactive: [1] -0.071 | vorinostat -0.314 | silmitasertib -0.118 | [2] -0.081 | entospletinib -0.003

MT-ATP8 (UniProt P03928)
Chain of UniProt P03928 (P03928 whole entry, looked up): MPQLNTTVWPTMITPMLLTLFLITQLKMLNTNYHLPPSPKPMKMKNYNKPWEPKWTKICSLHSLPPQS
inactive: [1] 0.056 | vorinostat 0.155 | silmitasertib -0.026 | [2] 0.08 | entospletinib -0.009

NEK9 (UniProt Q8TD19)
Chain of UniProt Q8TD19 (Q8TD19 whole entry, looked up): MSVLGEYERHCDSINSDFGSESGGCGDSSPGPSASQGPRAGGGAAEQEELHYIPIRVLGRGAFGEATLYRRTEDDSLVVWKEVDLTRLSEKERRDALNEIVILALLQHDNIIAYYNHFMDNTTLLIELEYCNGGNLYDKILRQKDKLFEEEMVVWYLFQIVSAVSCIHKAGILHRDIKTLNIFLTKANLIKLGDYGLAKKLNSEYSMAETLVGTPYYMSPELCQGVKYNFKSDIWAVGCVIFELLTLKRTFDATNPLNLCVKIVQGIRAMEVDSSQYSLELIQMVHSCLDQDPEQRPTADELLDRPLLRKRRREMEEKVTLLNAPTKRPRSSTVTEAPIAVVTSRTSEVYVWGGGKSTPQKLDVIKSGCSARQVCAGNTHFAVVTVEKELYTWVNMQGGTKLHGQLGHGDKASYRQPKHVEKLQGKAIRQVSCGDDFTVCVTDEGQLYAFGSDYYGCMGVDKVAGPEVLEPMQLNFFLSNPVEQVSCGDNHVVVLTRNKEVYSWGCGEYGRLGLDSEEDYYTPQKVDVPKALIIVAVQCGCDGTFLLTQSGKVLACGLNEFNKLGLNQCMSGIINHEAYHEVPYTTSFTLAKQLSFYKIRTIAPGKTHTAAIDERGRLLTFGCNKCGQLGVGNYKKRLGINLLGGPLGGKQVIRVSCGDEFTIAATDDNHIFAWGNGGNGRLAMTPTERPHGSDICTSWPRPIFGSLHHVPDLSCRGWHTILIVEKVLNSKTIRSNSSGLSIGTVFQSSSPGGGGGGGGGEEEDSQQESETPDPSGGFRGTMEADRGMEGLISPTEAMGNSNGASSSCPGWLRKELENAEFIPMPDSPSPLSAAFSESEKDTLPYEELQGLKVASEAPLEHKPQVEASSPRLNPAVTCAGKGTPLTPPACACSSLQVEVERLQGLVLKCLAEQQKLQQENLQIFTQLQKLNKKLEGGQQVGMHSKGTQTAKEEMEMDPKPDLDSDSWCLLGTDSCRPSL
active: vorinostat -0.45
inactive: [1] -0.03 | silmitasertib 0.052 | [2] -0.013 | entospletinib 0.013

NNT (UniProt Q13423)
inactive: [1] 0.02 | vorinostat 0.023 | silmitasertib -0.001 | [2] -0.036 | entospletinib -0.01

MRPL58 (UniProt Q14197)
inactive: [1] 0.02 | vorinostat -0.053 | silmitasertib -0.008 | [2] 0.038 | entospletinib 0.041

NPM3 (UniProt O75607)
inactive: [1] -0.049 | vorinostat -0.012 | silmitasertib 0.021 | [2] -0.019 | entospletinib -0.037

NOB1 (UniProt Q9ULX3)
inactive: [1] 0.017 | vorinostat -0.128 | silmitasertib 0.048 | [2] -0.024 | entospletinib 0.024

NOC2L (UniProt Q9Y3T9)
inactive: [1] -0.055 | vorinostat -0.126 | silmitasertib 0.031 | [2] 0.009 | entospletinib 0.028

NFAT5 isoform 5 (UniProt O94916)
inactive: [1] 0.033 | vorinostat -0.026 | silmitasertib 0.037 | [2] 0.016 | entospletinib -0.061
